Results published in PubChem BioAssay AID2315 (National Center for Advancing Translational Sciences (NCATS), 2010).
Among all 290,000 compounds or so, about 27,000 (9.3%) were called active. The sample as a whole holds a higher share of actives than the screen did. Values without a mark were called inactive. No stated cut-off is given here; in the data, active means inhibition mostly above about 28% (no sharp cut-off); inactive means mostly below about 43%.

assay: A qHTS for Small Molecule Inhibitors of Shiga Toxin; conditions: Vero cells, Shiga toxin protein synthesis inhibition reporter; at 38.7 µM, active compounds read high; further: 0% is about no effect

| SMILES | inhibition |
| --- | --- |
| Cc1nn(CCCC(=O)NCc2ccccc2Cl)c(=O)c2nccn12 | -3.9% |
| O=C(NCCN1CCCC(O)C1)c1cc(COc2c(F)cccc2F)on1 (stereo not drawn) | -6.84% |
| O=C(NCCN1CCOCC1)/C(=C/c1ccc(F)cc1)NC(=O)c1ccccc1 | -6.87% |
| O=C(NCCCN1CCOCC1)c1cc(-c2ccccc2F)no1 | 54.8% (active) |
| Cc1ccc(NC(=S)NC2CCCC2)cc1 | 85% (active) |
| COc1ccc(-c2cc(=O)oc3cc(OCC(=O)N[C@@H](Cc4c[nH]c5ccccc45)C(=O)O)ccc23)cc1 | 1.78% |
| Cc1ccc2[nH]cc(CCNC(=O)C3CCCCC3)c2c1 | -0.198% |
| CC(=O)NN1C(=O)c2ccccc2NC1c1ccccc1 (stereo not drawn) | 4.01% |
| CC(C)CC(=O)NC(=S)NCc1ccccc1 | -1.98% |
| Cc1ccccc1OCC(=O)N(Cc1cccc(F)c1)C1CCS(=O)(=O)C1 (stereo not drawn) | 10.7% |
| CCOC(=O)c1cccc(NC(=O)CN2C(=O)C3CC=CCC3C2=O)c1 (stereo not drawn) | -2.13% |
| COc1ccc(/C=C(/NC(=O)c2ccco2)C(=O)Nc2ccc(C(C)=O)cc2)cc1 | -4.34% |
| COc1cccc(N(CC(=O)Nc2cccc(N(C)S(C)(=O)=O)c2)S(C)(=O)=O)c1 | -9.96% |
| Cc1nn(C)c(Cl)c1CN1CCC(n2nccc2NC(=O)C2CCCC2)CC1 | -4.44% |
| O=C(NCCCn1ccnc1)C1CCCN(S(=O)(=O)c2cc(Cl)ccc2Cl)C1 (stereo not drawn) | -13% |
| COc1cccc(NC(C)=[N+](C)CCNS(=O)(=O)c2ccc(Cl)cc2)c1 | 119% (active) |
| C=C1CCN(Cc2ccc(OC)cc2)S(=O)(=O)c2ccccc21 | -5.84% |
| Cc1cccc(OCC(=O)NCCNC(=O)c2cccnc2)c1 | -6.35% |
| Cc1ccc(Nc2nc(Cl)c(C=O)s2)cc1 | 39.5% (active) |
| Cc1cc(O)ccc1-c1cnc2ccccc2n1 | 99.9% (active) |
| COCCNc1nc(N)c([N+](=O)[O-])c(N2CCCCCC2)n1 | 6.83% |
| O=C(CCc1nnc(Cc2ccc3c(c2)OCO3)o1)NCCc1ccccc1Cl | -5.99% |
| O=C(c1cnc(Cl)c(Cl)c1)N1CCN(S(=O)(=O)c2ccc(F)cc2)CC1 | 1.5% |
| CN(Cc1ccccc1)c1nc2c(c(=O)[nH]c(=O)n2C)n1CCSc1nc2ccccc2[nH]1 | -8.47% |
| CCOc1ccc(-n2c(SCC(N)=O)nnc2-c2ccco2)cc1 | 1.48% |

| SMILES | inhibition |
| --- | --- |
| COc1ccccc1/C=C/C(=O)NC(=S)N1CCOCC1 | 106% (active) |
| CCOC(=O)C1C(c2ccc(O)cc2)NC(=O)NC1(O)C(F)(F)F (stereo not drawn) | -6.9% |
| O=[N+]([O-])c1ccccc1NCc1ccccc1Cl | 8.89% |
| COc1ccc2c(c1)c(C(=O)N/N=C/c1cccs1)c(C)n2C | -4.44% |
| O=C(OCC(=O)c1cccs1)c1ccc([N+](=O)[O-])o1 | 41.9% |
| COc1ccc2c(c1)c1nc3n(c(=O)c1n2CC(=O)Nc1ccccc1)CCS3 | 10.6% |
| CCCNC(=S)N1CCC(NC(=O)c2ccc(OC)cc2)CC1 | 10.3% |
| COc1ccc(Br)cc1C1C2C=CCC(C)C2C(=O)N1Cc1ccccc1 (stereo not drawn) | 2.19% |
| CNC(=O)c1sc(NCc2ccccc2OC)nc1C | 4.08% |
| C/C(=N/NC(=O)C1COc2ccccc2O1)c1ccco1 (stereo not drawn) | 3.3% |
| Cc1c(C)c2ccc(OCC(=O)N3CCC(C(=O)O)CC3)c(C)c2oc1=O | -1.33% |
| COc1ccc(NC(=O)c2cc(-c3cc(OC)c(OC)c(OC)c3)nc3ccccc23)c(OC)c1 | 15.1% |
| Cc1nn(-c2ccccc2)c(C)c1/C=C/C(=O)OC(C)C(N)=O (stereo not drawn) | -6.62% |
| O=C(c1cccc(N2CCCC2=O)c1)N1CCOCC1 | 20.2% |
| COc1ccc(/C=N/Nc2cc(N3CCOCC3)nc(C)n2)c(OC)c1 | 6.01% |
| CC(=O)c1ccc(N2CCN(S(=O)(=O)c3ccc4c(c3)CC(=O)N4C)CC2)cc1 | 54.4% (active) |
| Oc1ccc2ccccc2c1N=Nc1nccs1 | 13.9% |
| CCCCCc1c(C)nc(N2CCN(Cc3ccc4c(c3)OCO4)CC2)[nH]c1=O | 7.82% |
| COC(=O)CSc1nc(C2CC2)nc2ccccc12 | -5.63% |
| O=C(Cc1nc2ccccc2[nH]c1=O)c1ccc(Cl)cc1 | 66.3% (active) |
| CCCNC(=O)c1c(N)n(-c2ccc(S(N)(=O)=O)cc2)c2nc3ccccc3nc12 | -14.1% |
| Cn1c(Cc2cccs2)nnc1SCC(=O)Nc1ccccc1 | -7.01% |
| O/N=C(\C[n+]1ccccc1)c1ccc(Br)cc1 | 13.2% |
| C=CCn1c(CNC(=O)c2ccco2)nnc1SCC(=O)c1ccc(OC)cc1 | -12.2% |
| COc1ccc(CCNCc2c(-c3ccccc3)n(C)c3ccccc23)cc1 | 11.5% |

| SMILES | inhibition |
| --- | --- |
| O=C(NCC1CC1)C1(C(F)(F)F)C/C(=C\CCO)CCCO1 (stereo not drawn) | 2.98% |
| Nc1cc(N2CCCCCC2)c2nonc2c1[N+](=O)[O-] | -13.9% |
| O=C(Cc1ccccc1Cl)N1CCN(c2ccccn2)CC1 | 7.93% |
| CC1CCCN(CCCNC(=O)CN2C(=O)COc3ccc(S(=O)(=O)N4CCOCC4)cc32)C1 (stereo not drawn) | -5.12% |
| COc1ccc(C(=O)NC2CC2)cc1OC1CCN(C/C=C/c2ccccc2)CC1 | -9.42% |
| COc1ccc(N(CC(=O)Nc2cccc3ccccc23)S(C)(=O)=O)c(OC)c1 | -3.17% |
| Nc1nonc1C(=O)NCCc1ccccc1 | 66.7% (active) |
| CN(C)c1ccc(/C=C2\NC(=S)N(Cc3ccccc3)C2=O)cc1 | 3.47% |
| COC(=O)c1sccc1NC(=S)Nc1ccc(C)cc1 | 39.9% (active) |
| CN(c1cccc(NC(=O)Nc2ccc(Cl)cc2)c1)S(C)(=O)=O | 66.3% (active) |
| CCOC(=O)C1=C(C)Nc2nc3ccccc3n2C1c1cccs1 (stereo not drawn) | -8.56% |
| Cc1ccccc1CSc1nnc(-c2ccccn2)n1N | 62.4% (active) |
| COc1ccc(C)cc1S(=O)(=O)N1CCN(S(=O)(=O)c2cc(C(=O)O)ccc2C)CC1 | -1.74% |
| CCOC(=O)c1c(NC(=O)c2ccc(N3CCOCC3)c([N+](=O)[O-])c2)sc(C)c1C | 9.37% |
| CCOC(=O)c1ccccc1NC(=O)COC(=O)CCC(=O)N1CCOCC1 | -9.24% |
| CCOc1ccc(NCCC(=O)c2ccc3c(c2)OCO3)cc1 | 21.5% |
| c1cnc(N2CCN(c3ccc4ccccc4n3)CC2)nc1 | 71.6% (active) |
| COc1ccccc1N1CC(O)=C(c2nc3ccccc3s2)C1=N | 31.4% (active) |
| Cc1ccc2cc(CCNC(=O)c3c(-c4ccccc4Cl)noc3C)c(=O)[nH]c2c1 | -3.3% |
| S=C(NCc1ccco1)Nc1ccc2c(c1)OCCO2 | 69.3% (active) |
| COC(=O)c1ccc(NCC(=O)c2ccccc2)cc1 | 85.2% (active) |
| COc1ccc(S(=O)(=O)Nc2ccc3c(c2)OCO3)cc1Cl | -1.27% (active) |
| COc1ccccc1CNS(=O)(=O)c1ccc2c(c1)NC(=O)CS2 | 17.1% |
| Cc1nc(SCC(=O)Nc2cc(C)on2)c2c3c(sc2n1)CCCC3 | 21.2% (active) |
| COc1cc(/C=C2\SC(=O)NC2=O)ccc1OCc1ccc(Cl)nc1 | -5.05% |

| SMILES | inhibition |
| --- | --- |
| O=C(NC1CC1)c1ccc2c(c1)NC(=O)c1ccccc1S2 | 13.2% |
| COc1cc(NC(=O)CN(C)S(=O)(=O)c2ccc3nc(C)sc3c2)cc(OC)c1 | 15.9% |
| CC(=O)Nc1cccc(-c2csc(Nc3cccc(C)n3)n2)c1 | 103% (active) |
| OC(COc1ccc2ccccc2c1)Cn1cncn1 (stereo not drawn) | 11% |
| COc1cccc(NC(=O)CN2CCN(CC(=O)Nc3ccccc3Cl)CC2)c1 | -8.02% |
| O=C(Nc1ccccc1)c1ccco1 | 19.7% |
| CC(C)=CCCC(C)CN1CCC(n2nccc2NC(=O)c2ccccc2)CC1 (stereo not drawn) | -5.43% |
| COc1cc(C(=O)NN(CCC#N)C2=NS(=O)(=O)c3ccccc32)cc(OC)c1OC | -7% |
| CCOc1ccc(C)cc1S(=O)(=O)NC1CCCCCC1 | -4.32% |
| Cn1c(=O)c2c(nc(NCCc3ccccc3)n2Cc2ccccc2)n(C)c1=O | -11.5% |
| Cc1sc2ncn(CC(=O)NCCCC(=O)N3CCN(c4ccccc4F)CC3)c(=O)c2c1C | -6.47% |
| Cc1ccc(CSc2nc3[nH]ncc3c(=O)[nH]2)cc1 | 136% (active) |
| Cc1cc(OCc2ccc(C(=O)Nc3ccc(C(=O)O)cc3)o2)ccc1Cl | 2.97% |
| COc1ccc(CCNC(=O)CSCc2ccc(Br)cc2)cc1OC | -18.8% |
| CCNC(=S)N(CCN(CC)CC)Cc1cc2cc3c(cc2[nH]c1=O)OCCO3 | 37.5% |
| CC(=O)Nc1cccc(C(=O)OCN2C(=O)c3ccccc3C2=O)c1 | -7.54% |
| CCc1nnc(NC(=O)CSCc2cc(=O)n3cc(C)sc3n2)s1 | 9.5% |
| Cc1ccc(C(=O)NCCc2nnc(SCC(=O)Nc3cccc(C(=O)O)c3)n2C)cc1 | -4.17% |
| O=C1C(=O)N(CCCN2CCOCC2)C(c2ccc([N+](=O)[O-])cc2)/C1=C(\O)c1ccc2c(c1)OCCO2 (stereo not drawn) | 22.5% |
| O=C1/C(=C/c2ccc3c(c2)OCO3)Oc2cc(OCC(=O)N3CC(O)C[C@H]3C(=O)O)ccc21 (stereo partly drawn) | -3% |
| CCOC(=O)N1CCN(CC(=O)Nc2cc(C)nn2-c2nc3ccccc3s2)CC1 | -4.88% |
| O=C(COc1ccccc1)NCCc1nc2ccccc2[nH]1 | -37.8% |
| COc1ccc(C2NC(=O)N(C)C(C)=C2[N+](=O)[O-])cc1 (stereo not drawn) | -11.1% |
